Measured values taken from PubChem BioAssay (NCATS).
Records with an inconclusive call do not appear. Where a call stands in place of a potency, no number is given. A number with no mark means an inactive call. Active and inactive are the calls of the source. Calls follow the shape of the dose curve; as a rule, active = well fitted curve in the direction sought with a large enough effect; inconclusive = small, poorly fitted or top-dose-only effect, or another doubt; inactive = no such curve, though single readings can be large; an effect the other way counts as inactive or inconclusive.

How the values were obtained:
[1] = molecular target: Cellular tumor antigen p53 (Homo sapiens) (UniProt P04637); assay: Primary qHTS for small molecule compounds that upregulate eGFP-tagged delta133p53alpha (in N-terminal) cells. (AID 2060322); conditions: NCI-H358 eGFP-delta133p53alpha fluorescence, 24 h; activation: active compounds read high; also: nearly all actives have a fitted effect of over 75% in size; also: potency is read from the fitted curve at half-maximal effect;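 as to activation: cells pre-induced with doxycycline then dosed without doxycycline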
Procedure, shortened: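 NCI-H358 cells pre-induced 24 h with 10 ng/ml doxycycline for eGFP-delta133p53alpha, plated dox-free and exposed 24 h at 37C to titrated compounds. Fixed, Hoechst-stained; gated GFP peak intensity by laser scanning cytometry, normalized to DMSO (0%) and 57.5 uM 5-azacytidine (100%).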

[2] = molecular target: Aldehyde dehydrogenase, mitochondrial (Homo sapiens) (UniProt P05091); assay: qHTS for Inhibitors of the Aldehyde Dehydrogenase Family (ALDH2) Primary screen (AID 2061308); conditions: ALDH2 enzyme inhibition qHTS, 1536-well; series mostly up to 56 µM; also: nearly all actives have a fitted effect of over 55% in size
[3] = molecular target: Retinaldehyde dehydrogenase 3 (Homo sapiens) (UniProt P47895); assay: qHTS for Inhibitors of the Aldehyde Dehydrogenase Family (ALDH1A3) Primary screen (AID 2061315); conditions: ALDH inhibition qHTS; series mostly up to 56 µM

Chain of Cellular tumor antigen p53 (Homo sapiens) (P04637 whole entry, looked up): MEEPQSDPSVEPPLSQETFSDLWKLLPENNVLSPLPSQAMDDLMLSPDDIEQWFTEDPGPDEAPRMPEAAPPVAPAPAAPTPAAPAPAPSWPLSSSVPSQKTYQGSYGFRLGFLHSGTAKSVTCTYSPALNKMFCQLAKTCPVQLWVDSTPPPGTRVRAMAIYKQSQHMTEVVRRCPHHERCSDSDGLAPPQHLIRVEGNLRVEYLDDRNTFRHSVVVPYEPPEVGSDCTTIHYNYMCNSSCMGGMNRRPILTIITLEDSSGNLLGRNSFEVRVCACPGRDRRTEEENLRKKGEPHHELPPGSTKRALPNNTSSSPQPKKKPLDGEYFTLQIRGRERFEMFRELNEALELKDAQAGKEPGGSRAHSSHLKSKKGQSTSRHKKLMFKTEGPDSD

SMILES	activation [1] [%]	Potency [2]	Potency [3]	Potency [1]
C=CCc1cc(OC)c(OC(C)C(O)c2ccc(O)c(OC)c2)c(OC)c1 (stereo not given)	4.46	inactive	inactive	–
C=CCc1ccc(O[C@@H]2O[C@H](CO)[C@@H](O)[C@H](O)[C@H]2O)c(O[C@@H]2O[C@H](CO)[C@@H](O)[C@H](O)[C@H]2O)c1	-13.7	inactive	inactive	–
CC(=O)C=C=C1C(C)(C)CC(O[C@@H]2O[C@H](CO)[C@@H](O)[C@H](O)[C@H]2O)CC1(C)O (stereo not given in full)	-1.79	inactive	inactive	–
CCC(C)(O)C(O)C(=O)OCc1ccc(O[C@@H]2O[C@H](CO)[C@@H](O)[C@H](O)[C@H]2O)c(OC)c1 (stereo not given in full)	-5.36	inactive	inactive	–
C=C1C[C@H](O)[C@@H](O)[C@@]2(C)C1[C@@H](O)[C@H]1OC(=O)C3[C@@H](C)[C@@H](O)[C@H](O)C2[C@]31C (stereo not given in full)	0.763	inactive	inactive	–
C/C=C(/C)C(=O)OC1C2OC2C2(CO2)C2C3OC(=O)C(C)C3CCC12C (stereo not given)	18.3	inactive	inactive	–
CC(=O)OC[C@@]12[C@H](O)C[C@]3(C)C(=CCC4[C@@]5(C)CC[C@H](O[C@@H]6O[C@H](C(=O)O)[C@@H](O[C@@H]7O[C@H](CO)[C@@H](O)[C@H](O)[C@H]7O)[C@H](O)[C@H]6O[C@@H]6O[C@H](CO)[C@@H](O)[C@H](O)[C@H]6O)[C@](C)(CO)C5CC[C@]43C)[C@@H]1CC(C)(C)[C@@H](OC(C)=O)[C@@H]2O (stereo not given in full)	-4.58	inactive	inactive	–
CC1CCC2C(C(=O)O)=CC3CC(C)(C)CC132 (stereo not given)	2.29	inactive	inactive	–
COc1cc(NC(=O)c2cccc(-n3cc(NC(=O)Nc4cccc(C)c4)cn3)c2)cc(OC)c1OC	–	inactive	inactive	23.9 µM (active)
C[C@@H]1O[C@@H](OC[C@H]2O[C@@H](OCC3CCC4CC3C4(C)C)[C@H](O)[C@@H](O)[C@@H]2O)[C@H](O)[C@H](O)[C@H]1O (stereo not given in full)	16.1	inactive	inactive	–
COc1ccc(/C=C/C(=O)O[C@@H]2[C@@H](O)[C@@H](O)[C@H](O[C@H]3[C@@H]4C=CO[C@@H](O[C@@H]5O[C@H](CO)[C@@H](O)[C@H](O)[C@H]5O)[C@@H]4[C@@]4(CO)O[C@@H]34)O[C@H]2C)cc1	-16	inactive	inactive	–
COC(=O)C1=CO[C@@H](O[C@@H]2O[C@H](CO)[C@@H](O)[C@H](O)[C@H]2O)[C@@H]2[C@@](C)(O)[C@@H](O)C[C@]12O	-2.29	inactive	inactive	–
COc1ccc(/C=C/C(=O)O[C@@H]2[C@@H](OC(C)=O)[C@@H](OC(C)=O)[C@H](O[C@H]3[C@@H]4C=CO[C@@H](O[C@@H]5O[C@H](CO)[C@@H](O)[C@H](O)[C@H]5O)[C@@H]4[C@@]4(CO)O[C@@H]34)O[C@H]2C)cc1	5.34	inactive	inactive	–
CC/C=C\CC1C(CC(=O)O)CCC1OC1OC(CO)C(O)C(O)C1O (stereo not given)	0	inactive	inactive	–
CC(C)(C)CCN1C[C@@H]2C(CNC(=O)c3cc(Cl)cc(Cl)c3)[C@@H]2C1 (stereo not given in full)	26.3	inactive	inactive	–
COc1ccc(CC(=O)NCc2ccccc2-c2ccccc2C(=O)NCCc2cccnc2)cc1	0.955	inactive	inactive	–
O=C1NCc2nc3ccccc3c(=O)n2C1Cc1c[nH]c2ccccc12 (stereo not given)	-7.63	inactive	inactive	–
CC(=O)/C=C/C1C(C)CC(O[C@@H]2O[C@H](CO)[C@@H](O)[C@H](O)[C@H]2O)CC1(C)C (stereo not given in full)	-0.893	inactive	inactive	–
CC(C)=CCC[C@](C)(O[C@@H]1O[C@H](CO[C@@H]2OC[C@H](O)[C@H](O)[C@H]2O)[C@@H](O)[C@H](O)[C@H]1O)[C@H]1CC[C@]2(C)[C@@H]1[C@H](O)C[C@@H]1[C@@]3(C)CC[C@H](O[C@@H]4O[C@H](CO)[C@@H](O)[C@H](O)[C@H]4O[C@@H]4O[C@H](CO)[C@@H](O)[C@H](O)[C@H]4O)C(C)(C)[C@@H]3CC[C@]12C	9.67	inactive	inactive	–
C[C@]12CCC[C@](C)(C(=O)O)C1CCC13CC(CO)C(CCC12)C3 (stereo not given in full)	-19.1	inactive	inactive	–
